Measurements from PubChem BioAssay (NCI).
Compounds without any hit were thinned out: in the full panel of roughly 83,000, 20% have a hit.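 48-hour exposure, single concentration, 96-well plates; percent growth endpoint where 0 means no net growth. Active: below 10.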 Calls of active or inactive are those of the source.

Legend:
Assay in all cases: NCI-60 one-dose screen, 48 h (100 = growth as untreated, 0 = no growth, -100 = all killed)
Details in all cases: 10 µM unless noted
[1] = tested on: DU-145 prostate
[2] = tested on: K-562 leukemia
[3] = tested on: MALME-3M melanoma
[4] = tested on: MDA-MB-231 breast
[5] = tested on: RXF 393 renal
[6] = tested on: SF-268 CNS
[7] = tested on: SF-295 CNS
[8] = tested on: SF-539 CNS
[9] = tested on: UACC-257 melanoma
[10] = tested on: M14 melanoma
[11] = tested on: HCT-15 colon
[12] = tested on: HT29 colon
[13] = tested on: SNB-75 CNS
[14] = tested on: SNB-19 CNS
[15] = tested on: U251 CNS
[16] = tested on: PC-3 prostate
[17] = tested on: SK-MEL-5 melanoma
[18] = tested on: UACC-62 melanoma
[19] = tested on: LOX IMVI melanoma
[20] = tested on: SK-MEL-28 melanoma

Measured: growth

CC1(C)C=Cc2cc(/C(N)=N/C(N)=N/c3nc4ccccc4s3)ccc2O1
inactive: [1] 94.9% | [2] 57.6% | [3] 104% | [4] 77.5% | [5] 103% | [6] 93.2% | [7] 81.6% | [8] 97.3% | [9] 104% | [10] 103% | [11] 57.7% | [12] 95.1% | [13] 101% | [14] 96.6% | [15] 89.8% | [16] 34.7% | [17] 87.9% | [18] 96.7% | [20] 108%
active: [19] -56.3%

COc1ccc([C@@H]2C(=O)N(c3cc(OC)c(OC)c(OC)c3)[C@H]2c2ccc(OC)c(O)c2)cc1
active: [8] 5.74% | [12] -12% | [17] -22.9%
inactive: [1] 10.9% | [2] 12.7% | [3] 69.5% | [4] 28.8% | [5] 16.7% | [6] 25.2% | [7] 17.9% | [9] 56.6% | [10] 12.6% | [11] 10.8% | [13] 43.1% | [14] 29.7% | [15] 19.3% | [16] 29.8% | [18] 29.2% | [19] 19.4% | [20] 67.8%

Cc1csc(/N=C(N)/N=C(\N)c2cccc(Br)c2)n1
inactive: [1] 105% | [2] 57% | [3] 97.7% | [4] 96% | [5] 94.1% | [6] 91.7% | [7] 94.1% | [8] 92.6% | [9] 102% | [10] 86.6% | [11] 67% | [12] 97.4% | [13] 72.8% | [14] 79.2% | [15] 91.5% | [16] 87.9% | [17] 97.6% | [18] 74.5% | [19] 90.4% | [20] 92.1%

CN1CCN(c2ccc(Nc3nc(NCCNS(=O)(=O)c4ccc5ccccc5c4)c4sccc4n3)cc2)CC1
active: [2] 1.59% | [3] 2.39% | [10] -82.6% | [11] 7.96% | [12] 8.55% | [19] -77.3%
inactive: [1] 84% | [4] 74.3% | [5] 29.4% | [6] 63.3% | [7] 102% | [8] 65% | [9] 65.7% | [13] 78% | [14] 90.6% | [15] 13.4% | [16] 76% | [17] 86.1% | [18] 66.5% | [20] 74.4%

COc1ccc(C2CC(c3cccc(OCCCCOc4cccc(C5=NOC(c6ccc(OC)cc6)C5)c4)c3)=NO2)cc1 (stereo not given)
inactive: [1] 104% | [2] 45.1% | [3] 110% | [4] 99.9% | [5] 114% | [6] 108% | [7] 101% | [8] 111% | [9] 96.9% | [10] 90.5% | [11] 77.3% | [12] 69.8% | [13] 101% | [14] 92% | [15] 77.3% | [16] 99.8% | [17] 97.5% | [18] 68.8% | [19] 17.9% | [20] 102%

CCc1cc2c(cc1Cl)nc1c(=O)[nH]c(=O)nc-1n2CCOCC(C)(C)C
inactive: [1] 94.5% | [2] 57.4% | [4] 67.2% | [5] 75.5% | [6] 88.1% | [7] 71.8% | [8] 84.2% | [9] 73.3% | [10] 61.8% | [11] 58.3% | [12] 58.5% | [13] 97% | [14] 91% | [15] 83.4% | [16] 68% | [17] 39.6% | [18] 76.1% | [19] 71.9% | [20] 97.2%
active: [3] -9.68%

COc1ccc2sc(NC(=O)CCCCCCNC(=O)C(O)(O)C(F)(F)F)nc2c1
active: [1] 4.67% | [5] -47.6% | [6] -0.601% | [7] -37.1% | [8] 6.85% | [11] 5.37% | [12] 5.06% | [15] -51.5% | [17] -82.2% | [18] -64.6% | [19] -81% | [20] 1.51%
inactive: [2] 11.2% | [3] 20.7% | [4] 20% | [9] 12.5% | [10] 13.4% | [13] 41.4% | [14] 15.9% | [16] 34.1%

C#C[C@]1(O)CC[C@H]2[C@@H]3CC=C4c5sc(NCc6ccccc6)nc5CC[C@]4(C)[C@H]3CC[C@@]21C
inactive: [1] 71% | [3] 43.6% | [4] 48.4% | [6] 47.5% | [10] 21.4% | [13] 23.5% | [14] 66.2% | [15] 23.4% | [16] 15.3% | [17] 58.2% | [20] 12.7%
active: [2] 1.46% | [5] -36% | [7] -57.6% | [8] -39.9% | [9] -10% | [11] 8.8% | [12] -7.33% | [18] 9.41% | [19] -5.72%

CNC(=O)Nc1ccc(Nc2cc(-c3ccc(-n4cccn4)cc3)[nH]n2)c(C)c1
inactive: [1] 105% | [2] 95.5% | [3] 125% | [4] 123% | [5] 141% | [6] 103% | [7] 109% | [8] 98.7% | [9] 115% | [10] 126% | [11] 103% | [12] 120% | [13] 123% | [14] 97.6% | [15] 106% | [16] 107% | [17] 97.7% | [18] 114% | [19] 129% | [20] 114%

Cc1ccc2c(n1)C(=O)C(Cl)=C(Nc1ccccc1C(=O)OC(C)(C)C)C2=O
inactive: [4] 55.5% | [6] 79.6% | [7] 91.8% | [8] 83.1% | [12] 26.2% | [13] 98.6% | [14] 80.4% | [15] 71.5% | [16] 67.1% | [17] 45.3% | [18] 79% | [20] 34.6%
active: [1] -56.2% | [2] -15.7% | [3] -45.9% | [5] -81.7% | [9] -63.5% | [10] -10.6% | [11] -66.2% | [19] -72.5%

COc1cc(OC)cc(-c2cc(-c3c[nH]c4ccccc34)nc(-c3c[nH]c4ccccc34)c2C#N)c1
inactive: [1] 101% | [2] 93.2% | [3] 108% | [4] 101% | [5] 108% | [6] 100% | [7] 101% | [8] 94.2% | [9] 112% | [10] 95% | [11] 102% | [12] 108% | [13] 87.6% | [14] 96.6% | [15] 100% | [16] 93.6% | [17] 98.5% | [18] 93.6% | [19] 82.7% | [20] 101%

CN(C)c1ccc(/C=N/Nc2nc(N/N=C/c3ccc(N(C)C)cc3)nc(N3CCCCC3)n2)cc1
inactive: [1] 77.5% | [4] 68.6% | [5] 93.3% | [6] 105% | [7] 107% | [9] 104% | [10] 72.8% | [13] 101% | [14] 86% | [15] 50% | [16] 84.8% | [17] 86.7% | [18] 101% | [20] 41.7%
active: [2] 3.08% | [3] -67.3% | [8] -12.3% | [11] 0.121% | [12] -4.67% | [19] -73.3%

Cc1ccc2c(n1)C(=O)C(Cl)=C(Nc1ccc(C(=O)OC(C)(C)C)cc1)C2=O
active: [2] 0.658% [9.25 µM] | [5] -19.3% [9.25 µM] | [11] -43.9% [9.25 µM] | [19] -59.3% [9.25 µM]
inactive: [1] 97.9% [9.25 µM] | [3] 24% [9.25 µM] | [4] 53.9% [9.25 µM] | [6] 87.6% [9.25 µM] | [7] 104% [9.25 µM] | [8] 100% [9.25 µM] | [9] 29.5% [9.25 µM] | [10] 61.3% [9.25 µM] | [12] 100% [9.25 µM] | [13] 83.8% [9.25 µM] | [14] 83.8% [9.25 µM] | [15] 83.5% [9.25 µM] | [16] 72.1% [9.25 µM] | [17] 87.6% [9.25 µM] | [18] 87.1% [9.25 µM] | [20] 82.5% [9.25 µM]

O=S(=O)(Oc1ccc(-c2cn3ccoc3n2)cc1)C1CCCCC1
inactive: [1] 107% | [2] 89.5% | [3] 103% | [4] 105% | [5] 122% | [6] 108% | [7] 93.8% | [8] 97% | [9] 106% | [10] 104% | [11] 62.7% | [12] 96.7% | [13] 124% | [14] 97.1% | [15] 104% | [16] 91.5% | [17] 91.1% | [18] 85.3% | [19] 100% | [20] 100%

O=C(O)c1ccc(-n2c(=O)n(-c3cccc(C(F)(F)F)c3)c(=O)c3cc(-c4ccc(F)cc4F)ccc32)cc1
inactive: [1] 25.9% | [6] 22.1% | [8] 17.8% | [10] 18.6% | [11] 10.4% | [12] 48.5% | [14] 13.4% | [15] 11.1% | [20] 26.1%
active: [2] 5.71% | [3] -12.8% | [4] -25.8% | [5] -1.85% | [7] -12.6% | [9] -1.96% | [13] -12.1% | [16] 3.4% | [17] -60.4% | [18] -3.72% | [19] 5.95%
